Compounds without any hit were thinned out: in the full panel of roughly 79,000, 15% have a hit. Values without a mark were called inactive. The source made the active and inactive calls. Rule as the data show it: active = growth inhibition above about 70%; inactive = the rest.
Experiment: NCI Yeast Anticancer Drug Screen. Data for the mec2-1 strain (AID 157)
Conditions: S. cerevisiae mec2-1 strain, at 11.0 µM, active compounds read high
Outline: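 Cells of the genetically defined mec2-1 yeast strain are incubated with test compound. Inhibition of growth is calculated against vehicle-treated controls.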

Structure (SMILES) | growth inhibition
CN(C)c1ccc(C2CC(C)(O)Oc3cc4c(cc32)OCO4)cc1 (stereo not drawn) | 2%
O=P(NC1CCCCC1)(OCc1ccccc1)OCc1ccccc1 | 7%
COc1oc(C(=O)NC2CCCCC2)c(-c2ccc(Cl)cc2)c1S(=O)(=O)c1ccccc1 | 70% (active)
C[Si](C)(C)/C=C/CCNC(C#N)c1ccccc1 (stereo not drawn) | 43%
CCOc1ccc(NC(=O)C2=C(C)NC(C)=C(C(=O)Nc3ccc(OCC)cc3)C2c2cccc([N+](=O)[O-])c2)cc1 | 1%
CN(C)CCOC1(Cc2ccc(F)cc2)CCC(C(C)(C)C)CC1 (stereo not drawn) | -8%
CC1(C)CC(=O)C(/C=N/c2nc(-c3ccccc3)cs2)=C(O)C1 | 8%
CC(=O)Nc1ccc2c(c1)Cc1cc(N=C3C=CC(=O)O3)ccc1-2 | 89% (active)
O=C1C=C(Cl)C(=O)C(c2ccc(Cl)cc2)=C1 | 67%
CNCCCNc1c2ccccc2nc2cccc([N+](=O)[O-])c12 | 92% (active)
CCCCCCCCCCCC(O)S(=O)(=O)O (stereo not drawn) | -2%
CC(C)OC(=O)c1ccc(CCc2cc(O)c(Br)cc2O)cc1 | 30%
CCc1cc(O)c(Cl)c(C)c1Cl | -13%
CSc1nc(C)c(CCOC(C)=O)c(N=P(c2ccccc2)(c2ccccc2)c2ccccc2)n1 | 1%
CS(=O)(=O)SCc1ccc([N+](=O)[O-])cc1 | 85% (active)
COC1=C(OC)C(=O)C(Sc2ccc3ccccc3c2)=CC1=O | 19%
COc1nc2c(c(=O)n1C)N=C(c1ccccc1)[C@H](C(CC(=O)c1ccccc1)c1ccccc1)C(c1ccccc1)N2 (stereo partly drawn) | -8%
Cc1cc(-c2cc(C)c(O)c(C(C)(C)C)c2)cc(C(C)(C)C)c1O | -10%
Nc1cc(N)c(N=Nc2cccc3c(S(=O)(=O)O)cccc23)cc1N=Nc1cc([N+](=O)[O-])ccc1O | -11%

Structure (SMILES) | growth inhibition
Nc1ccc(F)cc1S | 8%
Brc1ccccc1-c1ncc(-c2ccccc2)o1 | -10%
COc1cc(C2SCC(=O)N2c2ccc(-c3ccc(-n4c(-c5ccccc5)nc5ccccc5c4=O)cc3)cc2)ccc1O (stereo not drawn) | 0%
Nc1ncnc2c1ncn2C1OC(CO)CC1O (stereo not drawn) | 7%
COc1cc(CSc2ccc(O)cc2)cc(O)c1O | -1%
CCOC(=O)C1N=[N+](c2ccccc2)C(=O)/C1=C\n1c(=S)[nH]c2ccc([N+](=O)[O-])cc21 (stereo not drawn) | 2%
CNC(=O)OCc1c(COC(=O)NC)c2n(c1C)-c1ccc(OC)cc1CCC2 | -52%
O=C(NNc1ccccc1)c1ccc(Cl)c(Cl)c1 | -5%
Cc1ccc(CC2(OCCN(C)C)CCC(C(C)(C)C)CC2)cc1 (stereo not drawn) | -7%
C[C@]12CC[C@H](O)CC1=CC[C@@H]1C2CC[C@]2(C)C(=O)NC(=O)CC12 (stereo partly drawn) | -27%
CCCC/C=C/C(C)(C(=O)OCC)C(=O)OCC | -1%
CCc1c(Cl)c(C)cc(O)c1Cl | 5%
O=C(/C=C(/c1ccccc1)N1CCCCC1)c1ccccc1 | -3%
CCCC(=O)Oc1ccc(/C=N/NC(N)=S)nc1 | -4%
CCc1nc2ccc(NCCN(C)C)c3c(=O)c4ccccc4n1c23 | 11%
Cc1sc2ccc3ccccc3c2[n+]1C | -17%
COc1c(O)c(C=O)c(Br)c(C=O)c1O | 14%
Cc1ccc(Cl)cc1NC(=O)OCCN(C)C(=O)Nc1cc(Cl)ccc1C | -36%
Cc1nc2ccccc2nc1NNc1ccccc1 | 9%

Reference: PubChem BioAssay (NCI)
